Experimental data as given in PubChem BioAssay (NCATS).
Inconclusive results are not listed. Where a call stands in place of a potency, no number is given. Values without a mark were called inactive. Calls of active or inactive are those of the source. Calls follow the shape of the dose curve; as a rule, active = well fitted curve in the direction sought with a large enough effect; inconclusive = small, poorly fitted or top-dose-only effect, or another doubt; inactive = no such curve, though single readings can be large; an effect the other way counts as inactive or inconclusive.

Legend:
[1] = target: ATP-dependent 6-phosphofructokinase (Trypanosoma brucei brucei) (UniProt O15648); test: qHTS Assay to Find Inhibitors of T. brucei phosphofructokinase: hit validation (AID 492961);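 also: luminescence reports ADP formed as PFK phosphorylates fructose-6-phosphate with ATP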
In short: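 PFK 1.25 nM, F6P 0.5 mM, ATP 0.1 mM, MgCl2 5 mM, 0.1 M TEA pH 8.0, Tween20 0.01%, BSA 0.1%; 45 min RT. ADP-Glo two-step detection, luminescence. qHTS titration; curve fitting with curve-class categorization.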

[2] = target: Luciferin 4-monooxygenase (Photinus pyralis) (UniProt P08659); test: Biochemical firefly luciferase enzyme assay for NPC (AID 624030);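 also: purified P. pyralis luciferase at 10 nM with luciferin and ATP substrate; nearly all actives have a fitted effect of over 70% in size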
In short: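 Counter-screen for direct inhibition of the luciferase enzyme by approved-drug library compounds, run at 10 nM enzyme in 50 mM Tris acetate (final). Luminescence was read within 5 min of enzyme-buffer addition and normalized to PTC124 versus DMSO (0%).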

[3] = qHTS profiling for inhibitors of Plasmodium falciparum proliferation (AID 504749); also: nearly all actives have a fitted effect of over 60% in size; also: potency is read from the fitted curve at half-maximal effect; conditions: P. falciparum in erythrocytes, SYBR Green DNA, 72 h, at 28.7 µM (top of the series)
In short: (§1)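 P. falciparum-infected erythrocytes (0.3% parasitemia, 2.5% hematocrit final) were exposed to compounds for 72 h at 37 C in 5% CO2, then lysed with SYBR Green buffer overnight at room temperature; parasite DNA fluorescence was normalized to artemisinin and DMSO controls.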

ATS189 = test: as above; conditions: P. falciparum in erythrocytes, SYBR Green DNA, 72 h; series mostly up to 28.7 µM
In short: as §1

C2A = test: as above; conditions: P. falciparum in erythrocytes, SYBR Green DNA, 72 h; series mostly up to 28.7 µM
In short: as §1

CP191 = test: as above; conditions: P. falciparum in erythrocytes, SYBR Green DNA, 72 h; series mostly up to 28.7 µM
In short: as §1

CP192 = test: as above; conditions: P. falciparum in erythrocytes, SYBR Green DNA, 72 h; series mostly up to 28.7 µM
In short: as §1

CP201 = test: as above; conditions: P. falciparum in erythrocytes, SYBR Green DNA, 72 h; series mostly up to 28.7 µM
In short: as §1

CP237 = test: as above; conditions: P. falciparum in erythrocytes, SYBR Green DNA, 72 h; series mostly up to 28.7 µM
In short: as §1

CP238 = test: as above; conditions: P. falciparum in erythrocytes, SYBR Green DNA, 72 h; series mostly up to 28.7 µM
In short: as §1

CP268 = test: as above; conditions: P. falciparum in erythrocytes, SYBR Green DNA, 72 h; series mostly up to 28.7 µM
In short: as §1

CP269 = test: as above; conditions: P. falciparum in erythrocytes, SYBR Green DNA, 72 h; series mostly up to 28.7 µM
In short: as §1

CP286 = test: as above; conditions: P. falciparum in erythrocytes, SYBR Green DNA, 72 h; series mostly up to 28.7 µM
In short: as §1

CP325 = test: as above; conditions: P. falciparum in erythrocytes, SYBR Green DNA, 72 h; series mostly up to 28.7 µM
In short: as §1

CP329 = test: as above; conditions: P. falciparum in erythrocytes, SYBR Green DNA, 72 h; series mostly up to 28.7 µM
In short: as §1

FAB9 = test: as above; conditions: P. falciparum in erythrocytes, SYBR Green DNA, 72 h; series mostly up to 28.7 µM
In short: as §1

JCK = test: as above; conditions: P. falciparum in erythrocytes, SYBR Green DNA, 72 h; series mostly up to 28.7 µM
In short: as §1

PC49 = test: as above; conditions: P. falciparum in erythrocytes, SYBR Green DNA, 72 h; series mostly up to 28.7 µM
In short: as §1

[4] = target: Ubiquitin carboxyl-terminal hydrolase 1 (Homo sapiens) (UniProt O94782); test: Inhibitors of USP1/UAF1: Pilot qHTS (AID 504865);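 also: rhodamine fluorescence freed from ubiquitin-rhodamine substrate followed over time; top concentration of the series differs between compounds; nearly all actives have a fitted effect of over 35% in size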
In short: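 Deubiquitinase activity followed as kinetic rhodamine fluorescence release from 150 nM Ub-Rho. 1 nM USP1/UAF1 with compound, after 15 min room-temperature preincubation, in HEPES pH 7.8 buffer containing TCEP, EDTA, BSA and Tween-20.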

CP215 = test: qHTS profiling for inhibitors of Plasmodium falciparum proliferation (AID 504749); also: nearly all actives have a fitted effect of over 60% in size; also: potency is read from the fitted curve at half-maximal effect; conditions: P. falciparum in erythrocytes, SYBR Green DNA, 72 h; series mostly up to 28.7 µM
In short: as §1

Ubiquitin carboxyl-terminal hydrolase 1 (Homo sapiens), sequence (O94782 whole entry, looked up): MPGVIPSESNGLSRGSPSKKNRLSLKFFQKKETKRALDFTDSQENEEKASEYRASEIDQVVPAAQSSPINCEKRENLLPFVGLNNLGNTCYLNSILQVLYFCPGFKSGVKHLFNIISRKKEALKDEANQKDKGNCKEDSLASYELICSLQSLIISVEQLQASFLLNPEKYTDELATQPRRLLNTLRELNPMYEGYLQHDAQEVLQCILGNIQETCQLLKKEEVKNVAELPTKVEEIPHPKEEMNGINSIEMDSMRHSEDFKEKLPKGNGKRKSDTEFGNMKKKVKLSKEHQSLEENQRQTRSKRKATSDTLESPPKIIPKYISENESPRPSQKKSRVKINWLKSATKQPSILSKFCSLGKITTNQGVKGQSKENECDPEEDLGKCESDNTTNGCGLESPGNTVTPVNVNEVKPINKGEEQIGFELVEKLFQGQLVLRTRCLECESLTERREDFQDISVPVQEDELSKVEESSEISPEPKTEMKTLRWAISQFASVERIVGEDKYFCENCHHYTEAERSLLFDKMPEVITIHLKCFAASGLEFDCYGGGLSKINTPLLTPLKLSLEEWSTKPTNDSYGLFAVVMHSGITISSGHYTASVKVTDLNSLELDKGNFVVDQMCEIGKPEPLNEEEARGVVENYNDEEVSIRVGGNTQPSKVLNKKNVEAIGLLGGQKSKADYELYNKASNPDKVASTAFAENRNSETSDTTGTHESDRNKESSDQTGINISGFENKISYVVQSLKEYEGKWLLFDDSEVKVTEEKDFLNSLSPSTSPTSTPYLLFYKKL
ATP-dependent 6-phosphofructokinase (Trypanosoma brucei brucei), sequence (O15648 whole entry, looked up): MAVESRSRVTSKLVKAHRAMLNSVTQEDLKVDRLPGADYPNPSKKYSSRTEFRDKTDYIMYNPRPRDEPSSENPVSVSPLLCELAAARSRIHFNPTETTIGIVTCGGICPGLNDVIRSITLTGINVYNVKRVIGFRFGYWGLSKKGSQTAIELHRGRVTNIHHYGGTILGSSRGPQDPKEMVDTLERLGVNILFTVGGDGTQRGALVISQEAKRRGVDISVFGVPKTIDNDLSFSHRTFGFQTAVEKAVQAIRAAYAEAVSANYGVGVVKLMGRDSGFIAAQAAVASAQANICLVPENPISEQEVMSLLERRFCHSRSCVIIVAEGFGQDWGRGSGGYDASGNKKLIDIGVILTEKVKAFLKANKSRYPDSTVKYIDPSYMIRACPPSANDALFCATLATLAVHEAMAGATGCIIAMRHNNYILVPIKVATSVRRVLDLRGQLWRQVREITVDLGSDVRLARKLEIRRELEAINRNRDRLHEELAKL
Luciferin 4-monooxygenase (Photinus pyralis), sequence (P08659 whole entry, looked up): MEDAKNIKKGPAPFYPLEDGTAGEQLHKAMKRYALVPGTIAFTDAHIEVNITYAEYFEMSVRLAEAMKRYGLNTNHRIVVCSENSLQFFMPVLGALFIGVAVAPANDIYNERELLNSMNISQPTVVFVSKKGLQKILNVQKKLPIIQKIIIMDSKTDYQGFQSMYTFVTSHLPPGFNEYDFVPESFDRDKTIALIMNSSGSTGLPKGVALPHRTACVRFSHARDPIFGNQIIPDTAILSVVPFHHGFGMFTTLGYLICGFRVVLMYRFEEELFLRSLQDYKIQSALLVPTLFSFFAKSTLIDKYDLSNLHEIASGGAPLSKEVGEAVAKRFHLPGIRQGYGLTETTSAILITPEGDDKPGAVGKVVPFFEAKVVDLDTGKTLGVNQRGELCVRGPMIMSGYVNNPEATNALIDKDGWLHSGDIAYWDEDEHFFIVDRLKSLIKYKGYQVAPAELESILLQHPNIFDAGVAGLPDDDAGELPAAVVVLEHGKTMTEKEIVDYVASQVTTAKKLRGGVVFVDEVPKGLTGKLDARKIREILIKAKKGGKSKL

In the case of `C#CCN1CC(=O)N(COC(=O)[C@@H]2[C@@H](C=C(C)C)C2(C)C)C1=O`, the outcome [1] is reported as “inactive”, the Potency [2] is reported as “inactive” and the activity, negative = inhibition ([3]; parasite line A) is reported as 4.89%. The activity, negative = inhibition ([3]; parasite line B) was 10.9%, the Potency (ATS189) was “inactive” and the Potency (C2A) was “inactive”. The Potency (CP191) was “inactive”, the Potency (CP192) was “inactive” and the Potency (CP201) was “inactive”. The Potency (CP237) was “inactive”, the Potency (CP238) was “inactive” and the Potency (CP268) was “inactive”. For the same compound, the Potency (CP269) was “inactive”, the Potency (CP286) was “inactive” and the Potency (CP325) was “inactive”. The Potency (CP329) was “inactive”, the Potency (FAB9) was “inactive” and the Potency (JCK) was “inactive”. The Potency (PC49) was “inactive”.

For `CCC(=O)OC1(c2ccccc2)CCN(C)CC1C` (configuration not stated), the Potency [4] was “inactive”, the Potency [2] was “inactive” and the activity, negative = inhibition ([3]; parasite line A) was -1.38%. For the same compound, the activity, negative = inhibition ([3]; parasite line B) was 2.19%, the Potency (C2A) was “inactive” and the Potency (CP191) was “inactive”. For the same compound, the Potency (CP192) was “inactive”, the Potency (CP201) was “inactive” and the Potency (CP215) was “inactive”. The Potency (CP237) was 3.98 µM (active), the Potency (CP268) was “inactive” and the Potency (CP269) was “inactive”. The Potency (CP286) was 12.6 µM (active), the Potency (FAB9) was “inactive” and the Potency (JCK) was “inactive”.

In the case of `C[C@]12CCC3C(CCC4=C(Cl)C(=O)CC[C@@]43C)C1CCC2O` (some centres not stated), the outcome [1] is reported as “inactive”, the Potency [4] is reported as “inactive” and the Potency [2] is reported as “inactive”. For the same compound, the activity, negative = inhibition ([3]; parasite line A) was -5.63%, the activity, negative = inhibition ([3]; parasite line B) was -11.9% and the Potency (ATS189) was “inactive”. The Potency (C2A) was “inactive”, the Potency (CP191) was “inactive” and the Potency (CP192) was “inactive”. For the same compound, the Potency (CP201) was “inactive”, the Potency (CP215) was “inactive” and the Potency (CP237) was “inactive”. For the same compound, the Potency (CP238) was “inactive”, the Potency (CP268) was “inactive” and the Potency (CP269) was “inactive”. The Potency (CP286) was “inactive”, the Potency (CP325) was “inactive” and the Potency (CP329) was “inactive”. The Potency (FAB9) was “inactive”, the Potency (JCK) was “inactive” and the Potency (PC49) was “inactive”.

With `CC1CC[C@@]2(NC1)OC1CC3C4CC[C@@H]5CC(O)CC[C@@]5(C)C4CC[C@]3(C)C1C2C` (some centres not stated) the outcome [1] was “inactive”, the Potency [2] was “inactive” and the Potency (ATS189) was “inactive”. For the same compound, the Potency (C2A) was “inactive”, the Potency (CP191) was “inactive” and the Potency (CP192) was “inactive”. The Potency (CP201) was “inactive”, the Potency (CP215) was “inactive” and the Potency (CP237) was “inactive”. The Potency (CP238) was “inactive”, the Potency (CP268) was “inactive” and the Potency (CP269) was “inactive”. The Potency (CP286) was “inactive”, the Potency (CP325) was “inactive” and the Potency (CP329) was “inactive”. For the same compound, the Potency (FAB9) was “inactive”, the Potency (JCK) was “inactive” and the Potency (PC49) was “inactive”.

In the case of `CC(C)=CC1C(C(=O)OCc2coc(Cc3ccccc3)c2)C1(C)C` (configuration not stated), the outcome [1] is reported as “inactive”, the Potency [2] is reported as “inactive” and the Potency (ATS189) is reported as “inactive”. The Potency (C2A) was “inactive”, the Potency (CP192) was “inactive” and the Potency (CP201) was “inactive”. For the same compound, the Potency (CP215) was “inactive”, the Potency (CP237) was “inactive” and the Potency (CP238) was “inactive”. For the same compound, the Potency (CP268) was “inactive”, the Potency (CP269) was “inactive” and the Potency (CP286) was “inactive”. For the same compound, the Potency (CP325) was “inactive”, the Potency (CP329) was “inactive” and the Potency (FAB9) was “inactive”. For the same compound, the Potency (JCK) was “inactive” and the Potency (PC49) was “inactive”.

For `O=C1CC2OCC=C3CN4CC[C@]56c7ccccc7N1C5C2[C@H]3C[C@H]46` (some centres not stated), the outcome [1] was “inactive”, the Potency [4] was “inactive” and the activity, negative = inhibition ([3]; parasite line B) was -18.7%. For the same compound, the Potency (CP191) was “inactive”, the Potency (CP237) was 5.01 µM (active) and the Potency (CP238) was 10 µM (active). The Potency (CP325) was 13.5 µM (active), the Potency (FAB9) was “inactive” and the Potency (PC49) was “inactive”.

For `CC(=O)[C@H]1CC[C@H]2C3CC[C@H]4C[C@H](O)CC[C@]4(C)C3CC[C@]12C` (some centres not stated), the outcome [1] was “inactive”, the Potency [4] was “inactive” and the Potency [2] was “inactive”. For the same compound, the activity, negative = inhibition ([3]; parasite line A) was -11.3%, the activity, negative = inhibition ([3]; parasite line B) was 2.02% and the Potency (ATS189) was “inactive”. For the same compound, the Potency (C2A) was “inactive”, the Potency (CP191) was “inactive” and the Potency (CP192) was “inactive”. The Potency (CP201) was “inactive”, the Potency (CP215) was “inactive” and the Potency (CP237) was “inactive”. For the same compound, the Potency (CP238) was “inactive”, the Potency (CP268) was “inactive” and the Potency (CP269) was “inactive”. The Potency (CP286) was “inactive”, the Potency (CP325) was “inactive” and the Potency (CP329) was “inactive”. For the same compound, the Potency (FAB9) was “inactive”, the Potency (JCK) was “inactive” and the Potency (PC49) was “inactive”.

With `C[C@@H](N)[C@@H](O)c1ccc(O)c(O)c1` the Potency [4] was “inactive”, the Potency [2] was “inactive” and the activity, negative = inhibition ([3]; parasite line A) was -5.35%. The activity, negative = inhibition ([3]; parasite line B) was 7.25%, the Potency (ATS189) was “inactive” and the Potency (C2A) was “inactive”. For the same compound, the Potency (CP191) was “inactive”, the Potency (CP192) was “inactive” and the Potency (CP201) was “inactive”. For the same compound, the Potency (CP215) was “inactive”, the Potency (CP237) was “inactive” and the Potency (CP238) was “inactive”. For the same compound, the Potency (CP268) was “inactive”, the Potency (CP269) was “inactive” and the Potency (CP286) was “inactive”. The Potency (CP325) was “inactive”, the Potency (CP329) was “inactive” and the Potency (FAB9) was “inactive”. For the same compound, the Potency (JCK) was “inactive” and the Potency (PC49) was “inactive”.

In the case of `COC(=O)C1C(OC(=O)c2ccccc2)CC2CCC1N2C` (configuration not stated), the Potency [4] is reported as “inactive”, the Potency [2] is reported as “inactive” and the activity, negative = inhibition ([3]; parasite line A) is reported as 9.75%. The activity, negative = inhibition ([3]; parasite line B) was -3.4%, the Potency (ATS189) was “inactive” and the Potency (C2A) was “inactive”. The Potency (CP191) was “inactive”, the Potency (CP192) was “inactive” and the Potency (CP201) was “inactive”. For the same compound, the Potency (CP215) was “inactive”, the Potency (CP237) was “inactive” and the Potency (CP238) was “inactive”. The Potency (CP268) was “inactive”, the Potency (CP269) was “inactive” and the Potency (CP286) was “inactive”. For the same compound, the Potency (CP325) was “inactive”, the Potency (CP329) was “inactive” and the Potency (FAB9) was “inactive”. For the same compound, the Potency (JCK) was “inactive” and the Potency (PC49) was “inactive”.

In the case of `CN(C)C1C(=O)C(C(N)=O)C(=O)C2(O)C(=O)C3C(=O)c4c(O)cccc4C(C)(O)C3C(O)C12` (configuration not stated), the outcome [1] is reported as “inactive”, the Potency [2] is reported as “inactive” and the Potency (ATS189) is reported as “inactive”. The Potency (C2A) was “inactive”, the Potency (CP191) was “inactive” and the Potency (CP192) was “inactive”. The Potency (CP201) was “inactive”, the Potency (CP215) was “inactive” and the Potency (CP238) was “inactive”. For the same compound, the Potency (CP329) was “inactive”, the Potency (FAB9) was “inactive” and the Potency (JCK) was “inactive”. For the same compound, the Potency (PC49) was “inactive”.

With `CCCCCCC(=O)O[C@H]1CC[C@H]2[C@@H]3CCC4CC(=O)C=C(C)[C@]4(C)[C@H]3CC[C@]12C` (some centres not stated) the outcome [1] was “inactive”, the Potency [2] was “inactive” and the activity, negative = inhibition ([3]; parasite line A) was -7.1%. For the same compound, the activity, negative = inhibition ([3]; parasite line B) was -5.28%, the Potency (ATS189) was “inactive” and the Potency (C2A) was “inactive”. For the same compound, the Potency (CP191) was “inactive”, the Potency (CP192) was “inactive” and the Potency (CP201) was “inactive”. The Potency (CP215) was “inactive”, the Potency (CP238) was “inactive” and the Potency (CP268) was “inactive”. The Potency (CP269) was “inactive”, the Potency (CP286) was 11.2 µM (active) and the Potency (CP325) was “inactive”. For the same compound, the Potency (CP329) was “inactive”, the Potency (FAB9) was “inactive” and the Potency (JCK) was “inactive”. The Potency (PC49) was “inactive”.
